# Screening data deposited in PubChem by National Center for Advancing Translational Sciences (NCATS).
# CCT modulator: modulators of cytosolic chaperonin (CCT/TRiC) activity; AID 651819; purified chaperonin ATPase assay, HTRF ADP detection, 30 min; actives 0.3% (n = 360,000); activity change, % (test concentration not listed), hits read low; in the data active = activity change below about -30%; also: % is scaled to controls: 0 for no effect and ±100 for the full control effect
#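 First, chaperonin was dispensed at 40 nM or 20 nM final depending on batch activity. Next, compounds were pinned at 76 uM and ATP added at 10 uM. After 30 min at 37 °C, ADP detection reagents ran 30 min at ambient temperature.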
# uPA surface inh: blocks generation of uPA at the cell surface | cell surface uPA generation assay, qHTS | Potency, µM (titrated, usually from 38.3 µM), for inactives: at the top dose activity change, negative = inhibition, most hits filed as inhibitors | actives 0.31% (n = 330,000) | AID 540303; active = well fitted inhibition curve with a large enough effect; inconclusive = small, poorly fitted or top-dose-only effect; inactive = no such curve, though single readings can be large or run the other way; tested in mouse RAW 264.7 cells; also: potency is read from the fitted curve at half-maximal effect; % is scaled to controls: 0 for no effect and ±100 for the full control effect; nearly all actives have a fitted effect of over 55% in size
# GLP-1R inv ag: inverse agonists of human GLP-1 receptor | HEK293 GLP-1R CRE-luciferase, luminescence, 24 h; GLP-1R form is constitutively active | Potency, µM (titrated, usually from 38.3 µM), for the others: top-dose activity change, negative = inhibition, hits mostly inhibitors | AID 624417 | actives 1.6% (n = 410,000); also: potency is read from the fitted curve at half-maximal effect; % is scaled to controls: 0 for no effect and ±100 for the full control effect; nearly all actives have a fitted effect of over 55% in size
# Target sequence (P43220 whole entry, looked up): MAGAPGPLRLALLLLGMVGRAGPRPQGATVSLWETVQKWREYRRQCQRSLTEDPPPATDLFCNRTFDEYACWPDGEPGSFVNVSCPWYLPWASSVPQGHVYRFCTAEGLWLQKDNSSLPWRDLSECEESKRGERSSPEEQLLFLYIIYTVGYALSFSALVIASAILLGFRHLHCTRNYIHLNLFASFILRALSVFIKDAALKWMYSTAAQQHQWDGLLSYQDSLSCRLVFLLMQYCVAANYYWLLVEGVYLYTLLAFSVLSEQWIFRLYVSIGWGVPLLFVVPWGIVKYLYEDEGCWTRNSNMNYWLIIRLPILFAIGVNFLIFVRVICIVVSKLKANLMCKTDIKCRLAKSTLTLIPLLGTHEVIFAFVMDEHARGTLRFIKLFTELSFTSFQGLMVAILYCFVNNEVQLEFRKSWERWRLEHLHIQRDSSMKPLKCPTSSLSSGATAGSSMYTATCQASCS
#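 Assay principle: reduced luminescence from a cAMP-responsive reporter in HEK293 cells co-expressing a constitutively active GLP-1R. Conditions: 24 hr compound incubation, 37 deg C, 5% CO2.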
# Mm-Cpn inhibitor: M. maripaludis TRiC chaperonin inhibition; purified Mm-Cpn ATPase, ADP Transcreener TR-FRET; Potency, µM (titrated, usually from 76.9 µM), for inactives: at the highest dose activity, negative = inhibition, usual class: inhibitors; actives 0.031% (n = 330,000); AID 504842; also: potency is read from the fitted curve at half-maximal effect; % is scaled to controls: 0 for no effect and ±100 for the full control effect; nearly all actives have a fitted effect of over 80% in size
#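 25 nM Mm-CPN + cpd, 10 min 37°C; + 10 uM ATP, 30 min 37°C; buffer 30 mM Tris pH 7.4, 100 mM KCl, 5 mM MgCl2, 1 mM DTT; Transcreener ADP HTRF detection 30 min RT.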
# HEK293 tox: cytotoxicity counter-screen for GLP-1 receptor inverse agonists. HEK293 cAMP-luciferase reporter cells, luminescence, 24 h. actives 0.13% (n = 410,000). Potency, µM (highest dose often 38.3 µM), for inactives: at the highest dose activity change, negative = inhibition, most hits filed as inhibitors;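 also: loss of luciferase light is scored as toxicity; potency is read from the fitted curve at half-maximal effect; % is scaled to controls: 0 for no effect and ±100 for the full control effect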
#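 Quantitative HTS format, 1536 wells, 200 cells/uL seeded. Compounds: 23 nL, 24 h, 37 °C. Detection: luciferase reagent, luminescence at 12 min RT; decreased signal taken as cytotoxic.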
# GLP1R ag: GLP-1 receptor (human) agonism | P43220 | HEK293 GLP-1R CRE-luciferase, luminescence, 4-6 h; cells express a hypersensitive GLP-1R form | Potency, µM (titrated, usually from 45.6 µM), for the others: top-dose activation, most hits filed as activators | actives 0.007% (n = 380,000); also: potency is read from the fitted curve at half-maximal effect; % of control where 0% means no effect
# The depositor's hits bear a star; u = inconclusive; x = no result given; [ ] = remark or other dose. Rows were chosen to be rich in hits. Some 2.2% of all compounds tested hit in one or more screens of this group. Unless noted, calls follow the shape of the dose curve; as a rule, active = well fitted curve in the direction sought with a large enough effect; inconclusive = small, poorly fitted or top-dose-only effect, or another doubt; inactive = no such curve, though single readings can be large; an effect the other way counts as inactive or inconclusive.
SMILES,CCT modulator,uPA surface inh,GLP-1R inv ag,Mm-Cpn inhibitor,HEK293 tox,GLP1R ag
CCOC(=O)C(CCCOc1ccc(C(C)CC)cc1)C(=O)OCC (centres undefined),-0.2,6.0%,10µM*,-1.8%,-15.4%,-11.1%
Cc1nc(-c2ccc(S(=O)(=O)Nc3cccc(Cl)c3)cc2)co1,1.5,5.1%,u,0.0%,3.1%,6.6%
CCC(C)NC(=O)Cn1c(=O)ccc2cc(S(=O)(=O)N3CCCC3)ccc21 (centres undefined),x,x,0.2%,x,-6.0%,8.2%
COCCNc1nc2cc(-c3ccc(F)cc3)sc2c(=O)n1C,0.9,x,-6.9%,x,4.4%,11.9%
CC1(C)Cc2nc3sc4c(SCC(=O)O)ncnc4c3cc2CO1,-1.0,2.24µM*,u,-0.2%,-3.6%,-0.5%
CC1CCN(c2ccc(-c3cccc(NC(=O)C(F)(F)F)c3)nn2)CC1,-1.7,-5.3%,1µM*,-2.8%,80.5%,-3.1%
COc1ccc2c(c1)cc1c(=O)n(CC(=O)NCc3ccco3)nc(C)n12,x,x,7.4%,x,8.4%,x
CCN(C(=O)Cn1nc(Cc2cccnc2)c2ccccc2c1=O)c1cc(C)ccc1C,x,x,0.0%,x,-8.8%,x
O=c1cc(-c2ccc(O)c(O)c2)oc2c1ccc1ccccc12,-1.6,2.51µM*,9.3%,1.2%,-20.4%,1.3%
CC(=O)NCCC(=O)N1CCc2c([nH]c3ccccc23)C1c1cccc(Cl)c1 (centres undefined),2.7,-6.9%,5.01µM*,-0.8%,-16.2%,12.0%
O=C(Nc1ccon1)c1ccc(OC2CCCC2)cc1,-0.3,10µM*,2.6%,0.8%,15.4%,-2.0%
Cc1cc(C)c(CN2CCN(CCCn3cnc(C(=O)Nc4ccc(C)c(C)c4)n3)CC2)c(C)c1,-0.2,u,12.6µM*,x,u,-0.3%
Cc1ccc(Cl)cc1N1C(=O)CC(Sc2ccccc2N)C1=O (centres undefined),-32.6*,x,-4.3%,x,1.8%,-1.2%
Cc1ccc(NC(=O)C(NC2CCCc3ccccc32)c2ccccc2)c([N+](=O)[O-])c1 (centres undefined),-0.2,-5.4%,3.98µM*,-2.7%,6.9%,1.6%
C[C@H]1CN([C@@H](C)CO)C(=O)c2cccc(NC(=O)Nc3ccc(C(F)(F)F)cc3)c2O[C@H]1CN(C)C,-2.7,-24.4%,10µM*,-2.4%,18.5%,-4.2%
Cc1cc(/C=C(\C#N)C(=O)NCc2cccs2)c(C)n1-c1ccccc1F,-2.1,-14.8%,2.82µM*,-0.3%,-5.3%,7.4%
Cc1ccc(-c2ccc(CCC(=O)O)n2-c2cccc(C)c2C)cc1,x,x,u,x,1.4%,x
CC(C)(C)OC(=O)NCCCCCNC(=O)c1nc[nH]c1C(=O)NCC(=O)OCc1ccccc1,0.9,-2.1%,11.2µM*,1.6%,-41.6%,-13.3%
CCc1ccc(-n2c(N3CCN(c4cccc(C)c4C)CC3)nc3ccccc3c2=O)cc1,x,x,-3.1%,x,2.8%,x
CCN(c1ccccc1)S(=O)(=O)c1cc(C(=O)Nc2ccc(Br)cc2)ccc1F,1.7,-14.1%,2.51µM*,-10.5%,-4.5%,-4.6%
CCCCN1C(C(=O)c2ccccc2)=C(OC(=O)CC)c2ccccc2S1(=O)=O,x,x,u,x,-29.9%,x
CCOc1ccc(N(CC(=O)Nc2ccc(C)c(C)c2)S(=O)(=O)c2c(C)noc2C)cc1,-1.1,12.6µM*,10µM*,-0.9%,13.8%,7.3%
CC(=O)c1ccc(OCC(=O)NC2CCCCCC2)cc1,-2.3,0.5%,13.3%,-2.0%,3.9%,28.0%
Cc1cc(NC(=O)CSc2nnc(COc3ccccc3)n2Cc2ccco2)no1,0.4,-4.9%,1.4%,-1.3%,4.7%,-8.4%
COc1cccc(NC(=O)c2oc3ccccc3c2NC(=O)Cc2cccc(C)c2)c1,x,x,-33.9%,x,5.6%,x
SMILES,CCT modulator,uPA surface inh,GLP-1R inv ag,Mm-Cpn inhibitor,HEK293 tox,GLP1R ag
CCCCOc1ccc(C(=O)Nc2cc(-c3cn4cccnc4n3)ccc2OC)cc1,x,x,-1.4%,x,4.7%,x
Cc1ccc(CNC(=O)c2oc3ccc(S(=O)(=O)N4CCCC(C)C4)cc3c2C)cc1 (centres undefined),x,x,u,x,-3.9%,x
COc1cc(OC)c(N(C)C(=O)C2CCCN(c3ncnc4c3nc3n4CCCCC3)C2)cc1Cl (centres undefined),x,x,5.3%,x,12.8%,x
COc1ccc(NS(=O)(=O)c2cn(C)cn2)c(OC)c1,-0.1,-2.5%,23.9%,0.2%,u,-6.2%
CN(C)c1cc(-c2ccccc2)nc(N)n1,-0.1,10µM*,-12.5%,1.1%,-7.5%,0.8%
Cc1cccc(COCC(Cc2ccccc2)N2CCN(C(=O)c3ccc(C(F)(F)F)cc3)CCC2=O)c1 (centres undefined),-0.7,-23.4%,11.2µM*,0.9%,-11.4%,-0.2%
O=C(NCCN1C(=O)S/C(=C\c2ccc(OC(F)F)cc2)C1=O)C1=COCCO1,-3.7,-10.9%,u,0.4%,-19.4%,-17.9%
O=C(Nc1ccc(Cl)c(Cl)c1)C1=Cc2ccccc2OC1,-1.9,9.0%,10µM*,-1.1%,-27.2%,-20.3%
Cc1cc(C)cc(NC2=CC(c3cccc(F)c3)N(c3cc(C)cc(C)c3)C2=O)c1 (centres undefined),x,x,5.3%,x,1.9%,x
COC(=O)CSc1ncnc2c1sc1nc3c(cc12)COC(C)(C)C3,-2.2,-4.9%,u,-1.2%,12.6%,-1.7%
Cc1ccc(S(=O)(=O)Nc2cccc(C(=O)NCc3cccnc3)c2)cc1F,0.7,3.16µM*,u,0.3%,-28.6%,-1.4%
CC(C)(C)N1C(=O)[C@H]2[C@@H](c3ccc(Br)cc3)N3C(=O)N(c4cccc(F)c4)C(=O)[C@@]3(Cc3ccccc3)[C@H]2C1=O,-5.9,3.9%,u,2.6%,11.2%,-0.1%
CSc1ccc(NC(=O)NCCCN2CCC(Cc3ccccc3)CC2)cc1,-1.6,22.9%,7.94µM*,-2.5%,u,1.6%
O=C(C1CCCN(S(=O)(=O)c2cccc3nsnc23)C1)N1CCN(c2ccccc2)CC1 (centres undefined),x,x,4.0%,x,3.2%,-0.4%
Cc1nn2c(CN(C(=O)CN3CCOCC3)c3ccccc3)nnc2c2ccccc12,-33.6*,-3.6%,5.0%,-0.7%,1.6%,4.1%
